Compounds with a hit are over-represented: about 2.7% of the library has one in this group of screens.
NadD inh: inhibitors of S. aureus NadD, primary screen, biochemical, colorimetric, uHTS; AID 602399, 2012; inhibition, % at 20 µM; purified NadD enzyme, colorimetric absorbance read-out; actives 0.78% (n = 360,000); in the data active means inhibition above about 26%
rCAG binder: binders of r(CAG) RNA repeats, primary screen, biochemical, fluorescence. r(CAG) RNA repeat, TO-PRO-1 dye displacement fluorescence. actives 1.3% (n = 370,000). AID 651821, 2012. inhibition, % at 3 µM;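 active means inhibition above the plate cutoff, the mean of all test compounds on that plate plus 3 SD, cut at about 35% in these data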;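 further: higher means more dye released from RNA so lower well fluorescence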
bovine MsrA act: bovine MsrA enzyme activators, primary screen, biochemical, absorbance, HTS. Methionine sulfoxide reductase A (Bos taurus). purified bovine MsrA, absorbance read-out. AID 602163, 2012. actives 0.3% (n = 360,000). activation, % at 10.6 µM; in the data active means activation above about 7.5%
MsrA inhibitor: bovine MsrA enzyme inhibitors, primary screen, biochemical, absorbance, HTS; actives 0.75% (n = 360,000); purified bovine MsrA, absorbance read-out; AID 651718, 2012; inhibition, % at 15.5 µM; in the data active means inhibition above about 4.5%
NadD conf: inhibitors of S. aureus NadD, confirmation, biochemical, colorimetric, single concentration; inhibition, % at 20 µM; shares compounds with NadD inh; actives 13% (n = 2,000); AID 624309, 2012; purified S. aureus NadD, colorimetric enzyme assay; in the data active means inhibition mostly above about 42%, no sharp cut-off; inactive means mostly below about 42%
Each line names hits and unclear results; the compound was inactive in the other large screens (follow-up assays come after a bar, where shown); ! = a repeat was not active.

CN1C(N)=NC(=O)/C1=C\c1ccc(Br)cc1	none
CCc1ccc(C=C2SC(=S)N(CCCC(=O)Nc3ccc(C(=O)O)cc3)C2=O)cc1	none
CCOc1cc(/C=C(/C#N)c2nc3ccccc3[nH]2)ccc1Oc1ccc([N+](=O)[O-])cn1	NadD inh 54 | NadD conf inactive
N#C/C(=C/c1cn(-c2ccccc2)nc1-c1cccc(OCc2ccccc2)c1)C(=O)NCCCn1ccnc1	NadD inh 41 | NadD conf inactive
O=C1c2ccc(-c3ccc(F)cc3OCc3ccccc3)cc2S(=O)(=O)c2cccc(C(=O)N3CCN(c4ncc(Cl)cc4Cl)CC3)c21	NadD inh 60.6 | NadD conf inactive
COc1ccc2nc(/C(C#N)=C\c3ccc(Oc4ccc([N+](=O)[O-])cn4)cc3)[nH]c2c1	NadD inh 35 | NadD conf inactive
CCCCCCCCNS(=O)(=O)CC1NCc2cc(F)ccc21 (centres undefined)	none (no result: NadD inh, bovine MsrA act, MsrA inhibitor)
O=S(=O)(Nc1cccc(-c2cn3cccnc3n2)c1)c1ccc(-c2ccccc2)cc1	NadD inh 40.1 | NadD conf inactive
COc1ccc(-c2ccc3c(c2)S(=O)(=O)c2cccc(C(=O)N4CCN(c5ccc(Cl)cn5)CC4)c2C3=O)cc1OC	none
Cc1cccc(N2CCN(C(=O)CCCn3c(=S)[nH]c4cc5c(cc4c3=O)OCO5)CC2)c1C	NadD inh 56.2 | NadD conf inactive
NC(=O)c1ncn([C@@H]2O[C@H](CNCc3cccn3-c3ccncc3)[C@@H](O)[C@H]2O)n1	none
O=C1NC(=O)c2c(Br)c(Br)c(Br)c(Br)c21	NadD inh 30 | NadD conf inactive
Cc1ccc(C)c(N=Nc2ccc(O)c3ncccc23)c1	none
O=C(CSc1nnc2c3ccccc3c3ccccc3c2n1)Nc1ccccc1F	NadD inh 42 | NadD conf inactive
CC1(c2ccccc2)CC(C)(C)n2c(O)c(C3=NC(=S)NC3=O)c3cccc1c32 (centres undefined)	NadD inh 33 | NadD conf inactive
O=c1/c(=C\c2cccc(O)c2)sc2nc(-c3ccccc3)c(-c3ccccc3)n12	NadD inh 35 (no result: bovine MsrA act) | NadD conf inactive
Nc1[nH]c(C(=O)c2ccccc2)c(-c2ccccc2Br)c1C(=O)NCc1ccc(-c2ccccc2)cc1	NadD inh 36.1 | NadD conf 50.2
CCOC(=O)Cn1c(=NC(=O)c2cc(-c3cccs3)nc3ccccc23)sc2cc(S(N)(=O)=O)ccc21	NadD inh 55.5 | NadD conf 61.2
O=C(CCCn1c(=S)[nH]c2cc3c(cc2c1=O)OCO3)N1CCN(c2ccc(Cl)cc2)CC1	NadD inh 34.7 | NadD conf inactive
COc1ccc(S(=O)(=O)N2CCOCC2)cc1NC(=O)CCCSc1ccccc1	none
O=[N+]([O-])c1cc(CN(CCO)CCO)ccc1O	none
O=C(Cc1n[nH]c(=O)c2ccccc12)Nc1cccc(S(=O)(=O)N2CCCCCC2)c1	none
COc1cccc2c(=O)c3cccc(N)c3[nH]c12	NadD inh 39 | NadD conf inactive
O=C(NC(c1ccc(F)cc1)c1ccc2ccccc2n1)C1CCN(Cc2cccc(C(F)(F)F)c2)CC1 (centres undefined)	none
CN(C)c1ccc(C=c2c3ccccc3n3c2c2c([n+]3C)CCCC2)cc1	none
Cc1cccc(S(=O)(=O)c2c(N)n(/N=C/c3ccco3)c3nc4ccccc4nc23)c1	NadD inh 41 | NadD conf inactive
COc1ccccc1NC(=O)c1c(Nc2ccccc2F)sc(C(=O)Nc2cccc(Cl)c2)c1N	NadD inh 43 | NadD conf inactive
COC(=O)Cn1c(=NC(=O)c2cc(-c3cccs3)nc3ccccc23)sc2cc(S(N)(=O)=O)ccc21	NadD inh 30.9 | NadD conf inactive
Cc1ccccc1/C=N/n1c(-c2cc(-c3ccccc3)n[nH]2)n[nH]c1=S	NadD inh 53 | NadD conf inactive
N#C/C(=C/c1cn(-c2ccccc2)nc1-c1cccc(S(=O)(=O)N2CCCC2)c1)C(=O)NCc1ccco1	NadD inh 46 | NadD conf 49
CCc1nnc(NS(=O)(=O)c2ccc(NC(=S)NC(=O)c3cccnc3)cc2)s1	none
O=C(O)Cn1c(O)c(C2=c3ccccc3=NC2=O)sc1=O	none
CCOC(=O)Cc1csc(NC(=O)CSc2nccn2C)n1	none
CCOC(=O)C1CCN(C(=O)COC(=O)c2c(C)c(CC)nc3ccccc23)CC1	none
O=c1[nH]c(Cn2nnc(-c3ccccc3)n2)nc2scc(-c3ccccc3)c12	NadD inh 30 | NadD conf inactive
CCCCOC(=O)c1c(C)oc2ccc(NS(=O)(=O)c3ccc4c5c(cccc35)C(=O)N4)cc12	NadD inh 32 | NadD conf inactive
CCN(CC(=O)Nc1ccc(NC(C)=O)cc1)C(=O)c1cccc(S(=O)(=O)N2CCc3ccccc3C2)c1	none
NC(=O)Nc1ccc(C(=O)OCC(=O)N2CCCC2=O)cc1	none
c1ccc(-c2nc(SCc3nc4ccccc4[nH]3)c3oc4ccccc4c3n2)cc1	NadD inh 31 | NadD conf inactive
Cc1ccc2nc(/C(C#N)=C\c3ccc(Oc4ccc([N+](=O)[O-])cn4)cc3)[nH]c2c1	NadD inh 36 | NadD conf inactive
CCOC(=O)C1CCN(c2c(NCCN(CC)c3ccccc3)c(=O)c2=O)CC1	none
CN(C)c1ccc(-c2cccc(C3CC=CC4C3C(=O)N(Cc3ccccc3)C4c3ccc(C(F)(F)F)cc3)c2)cc1 (centres undefined)	NadD inh 31 | NadD conf inactive
Cc1ccc(C(=O)Nc2nc(-c3ccccn3)cs2)cc1S(=O)(=O)N1CCOCC1	NadD inh 31 | NadD conf inactive
COc1cc(OC)cc(-c2c(-c3cccs3)c3cc(-c4ccc(OCc5ccccc5)cc4)ccc3n2C)c1	NadD inh 46 | NadD conf inactive
O=C(CSc1nnc(Cc2csc(Nc3cccc(Cl)c3)n2)o1)N1CCc2ccccc21	NadD inh 56.8 | NadD conf inactive
COc1ccc2oc(C(=O)OCC(=O)N3C(C)CCCC3C)c(C)c2c1 (centres undefined)	none
Cc1cccc(C(O)c2ncc(-c3ccc(C(F)(F)F)cc3)[nH]2)c1C (centres undefined)	none
COc1ccc(C2NC(=O)c3ccccc3N2)cc1OC (centres undefined)	none
O=S1(=O)CCN(C2CCCCCCC2)CC1	none
CCOC(=O)c1nnn(-c2nonc2N)c1COc1ccccc1	none
CC(Cl)=CCn1c(NCCc2ccccc2)nc2c1c(=O)n(C)c(=O)n2C	none
